SKKanGAS inh: inhibitors of SKKanGAS S. pyogenes growth in kanamycin (SK-promoter or general growth effect) | AID 1662 | inhibition, % at 7.5 µM | 300,000 tested, 1.3% active | BacTiter-Glo, 6 h;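 active = mean replicate score, as percent of positive control median, at least 50; inconclusive = mean below 50 but one replicate at or above 50; inactive = mean and every replicate below 50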;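 also: strain carries kanamycin resistance gene driven by streptokinase promoter and grows in 40 µg/ml kanamycin; loss of luminescence reflects streptokinase promoter inhibition or plain growth inhibition; 0% = median of DMSO wells and 100% = positive control at its reference dose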
PfHsp90 yeast 2: inhibits growth of yeast expressing Plasmodium falciparum Hsp90 | S. cerevisiae expressing PfHsp90, BacTiter-Glo ATP, 48 h; yeast lacking PDR1 and PDR3 efflux regulators | inhibition, % at 9.4 µM | 310,000 tested, 0.32% active | AID 504621;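 active = every replicate shows inhibition above about 80%, whatever the replicate mean, limit read from the data; inconclusive = mean inhibition reaches the set limit but some replicate falls short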;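 also: 0% = DMSO neutral controls and 100% = 20 µM radicicol positive controls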
tim23-1 inh: tim23-1 yeast growth inhibition | S. cerevisiae tim23-1 growth, BacTiter-Glo luminescence, 24 h | inhibition, % at 20 µM | 330,000 tested, 1.3% active | AID 463212;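 active = growth inhibition of the mutant yeast at or above 50%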;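 also: temperature-sensitive mutant grown at 25 °C; plate controls were DMSO-treated mutant yeast for no effect and medium wells lacking yeast for full effect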
tim10-1 inh: growth inhibitors of tim10-1 mutant yeast. AID 463190. S. cerevisiae tim10-1 ts strain growth, BacTiter-Glo, 24 h. 330,000 tested, 2.2% active. inhibition, % at 20 µM;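 active = inhibition of at least 40%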;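 also: mutant grown at 25 °C; 0% = DMSO wells with yeast and 100% = wells holding no yeast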
NALP1 yeast inh: inhibitors of NALP1 inflammasome in yeast | 280,000 tested, 0.61% active | inhibition, % at 10 µM | S. cerevisiae NALP1/ASC/caspase-1 growth, X-gal OD620, 72 h; in the data active = inhibition mostly above about 24%, no sharp cut-off; inactive = mostly below about 32%
TIM10 inh: TIM10 yeast growth inhibition | S. cerevisiae TIM10 strain growth, BacTiter-Glo luminescence, 24 h | inhibition, % at 10 µM | 330,000 tested, 1.4% active;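 active = inhibition of 40% or more at the single tested concentration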;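 also: wild-type TIM10 isogenic control strain grown at permissive 25 °C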
TIM10 conf: confirmation of TIM10 yeast growth inhibitors; shares compounds with TIM10 inh; S. cerevisiae tim10 strain growth, BacTiter-Glo luminescence, 24 h; inhibition, % at 10 µM; 4,600 tested, 63% active;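 active = inhibition of yeast growth at or above a set limit in either of two replicates at 10 µM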;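 also: this counterscreen used the strain with wild-type TIM10; 0% = yeast with DMSO and 100% = medium wells lacking yeast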
* marks the source's active call; other numbers are inactive results; ? = inconclusive; . = not tested or not shown. In the library only some 4.8% were active in any assay of this set; here they are far more common.

SMILES	SKKanGAS inh	PfHsp90 yeast 2	tim23-1 inh	tim10-1 inh	NALP1 yeast inh	TIM10 inh	TIM10 conf
CCOc1ccc(OCCSc2ccc(S(=O)(=O)N3CCN(C)CC3)cn2)cc1	.	-1	50	38	.	46*	52*
COC(=O)CC1COc2ccccc2N1C(=O)c1ccc(Br)cc1 (stereo unspecified)	-13	7	20	16	2	30	.
Cc1cn(CC(=O)NCC(c2ccccc2)c2ccccc2)c(=O)[nH]c1=O	.	19	.	.	.	.	.
Cc1ccc(N2C(=O)CC(N(O)C3CC(=O)N(c4ccc(C)cc4)C3=O)C2=O)cc1 (stereo unspecified)	-1	-6	12	12	-10	4	.
CCN(CC)c1ccc(NC(=O)c2cccnc2)c(C)c1	8	20	10	9	4	6	.
CCOC(=O)N1CCN(C(=O)CSCC(=O)Nc2nc(-c3ccc(Cl)s3)cs2)CC1	7	-20	17	18	8	30	.
Cc1ccc(N/N=C(\C#N)C(N)=S)cc1C	-3	-22	30	38	11	42*	26
CCC(C)NC(=O)c1cc2cc3ccc(OC)cc3nc2s1 (stereo unspecified)	-4	14	37	27	46	46*	25
NNc1nc(Nc2ccccc2)nc(N2CCCCC2)n1	26	3	37	32	-4	41*	6
CCCCOc1ccc(C(=O)Nc2ccc3c(c2)C(=O)NC3=O)cc1	-2	6	9	-16	8	-1	.
O=C(c1ccc([N+](=O)[O-])s1)N1CCN(c2ccc(C(F)(F)F)cn2)CC1	4	10	32	10	9	42*	27
O=C(C#Cc1ccccc1)c1cccc([N+](=O)[O-])c1	-3	152*	17	-63	-4	72*	70*
CCc1c(C)sc(NC(=O)c2cc(C(C)C)on2)c1C#N	2	8	26	9	6	11	.
CCCCCC(=O)Nc1ccc(-c2csc(N)n2)cc1	7	.	7	-5	14	43*	12
COc1ccc(NC(=S)NNC(=O)COc2ccc(Cl)cc2Cl)cc1	-6	-22	41	30	5	47*	-13
CCOc1ccc(/C=N/n2c(SC)nnc2-c2ccccc2)cc1OCC	-1	-16	19	14	9	43*	21
CCOC(=O)C1=NN(C(=O)c2ccccc2)C(O)(c2ccc(C)cc2)C1 (stereo unspecified)	7	14	18	31	23	21	.
CC(C)(C)C1CCc2[nH]c3ccccc3c(=O)c2C1 (stereo unspecified)	0	28	46	29	-3	44*	33*
Cc1cc(NC(=O)c2ccc3c(c2)C(=O)N(CC(C)C)C3=O)no1	-12	7	-4	-18	5	-17	.
CCCn1cnc2cc(NC(=O)c3ccco3)ccc21	0	6	46	0	-13	0	.
CC(C)(C)c1nnc(N/N=C/c2ccccc2)n(N)c1=O	10	-6	-17	11	32	-22	.
CC(C)COC(=O)C(C#N)c1nc2ccccc2nc1N1CCN(Cc2ccc3c(c2)OCO3)CC1 (stereo unspecified)	8	-9	25	35	-16	49*	39*
Cc1cccc2cc(/C=N/NC(=O)CN3CCCCC3)c(Cl)nc12	1	.	-13	4	0	-4	.
COc1ccc2cc3cc(C(=O)NCCN4CCc5ccccc5C4)sc3nc2c1	2	-30	22	26	-13	69*	67*
C(=N\Nc1nc2ccccc2s1)/c1ccc2c(c1)OCO2	-3	-47	13	28	-5	21	.
SMILES	SKKanGAS inh	PfHsp90 yeast 2	tim23-1 inh	tim10-1 inh	NALP1 yeast inh	TIM10 inh	TIM10 conf
CC(OC(=O)CN(C)S(=O)(=O)c1ccc(Cl)cc1)C(=O)Nc1ncc(Cl)cc1Cl (stereo unspecified)	5	-23	20	28	9	13	.
O=C(N/N=C/c1cc([N+](=O)[O-])ccc1O)NC12CC3CC(CC(C3)C1)C2	7	13	34	35	18	43*	31
Cn1nc(C(=O)Nc2cccc(S(=O)(=O)N3CCCC3)c2)c2ccccc2c1=O	.	5	32	8	.	10	.
S=C(NCCc1ccccc1)Nc1ccc(Cl)cc1Cl	10	-18	36	34	3	49*	49*
C/C(=N\NC(=S)Nc1ccc(F)cc1)c1ccc2c(c1)OCCO2	3	0	38	35	4	44*	51*
CCc1c(-c2ccccc2)nc2sc3c(c2c1N)CCCC3	15	12	35	38	6	45*	49*
COc1ccc(-c2cn3cccnc3n2)cc1Br	1	23	38	-1	52	46*	55*
Cc1ccc(C(=O)NC(=S)Nc2ccccc2C(F)(F)F)cc1C	37	-1	3	23	0	-14	.
CCOc1ccc(N(C(=O)c2cnccn2)C(C(=O)NC2CCCCC2)c2ccc(O)cc2)cc1 (stereo unspecified)	2	15	16	17	-5	84*	-16
Oc1ccc(/C=N/NC(=S)NCc2ccco2)cc1	5	-4	3	1	0	7	.
CN(CC(=O)Nc1ccc(F)cc1)CC(=O)NC1CCCCC1	.	11	6	10	.	10	.
COc1ccc(C2COc3cc(O)ccc3C2)c(OC)c1O (stereo unspecified)	1	.	14	12	.	0	.
CC(C)(C)Nc1nc(NCc2cccnc2)nc(N2CCOCC2)n1	0	25	18	18	2	11	.
O=C(O)COc1ccc(NC(=O)C(c2ccccc2)c2ccccc2)cc1	-6	9	11	9	4	6	.
O=C1CCNc2cc3ccccc3cc21	-6	13	14	32	21	42*	31
Oc1cc(O)cc(/C=C/c2ccc(O)c(O)c2)c1	.	16	11	15	.	7	.
COc1cccc(/C=C2\N=C(c3c(-c4ccccc4)noc3C)OC2=O)c1	12	7	49	40	33	47*	25
Cc1ccccc1CS(=O)(=O)Cc1ccc(C(=O)NCC2CCCO2)o1 (stereo unspecified)	-1	-5	0	3	12	-4	.
Clc1ccc(CN=C2Nc3ccccc3CS2)cc1	11	34	36	36	11	41*	32*
O=C(c1cn(-c2ccccc2)nc1-c1ccc(Br)cc1)N1CCOCC1	-5	19	45	37	32	50*	-10
Cc1ccc(OC(=O)c2ccc3c(=O)n4c(nc3c2)CCC4)cc1	.	.	26	14	.	12	.
O=C1[C@@H](Oc2ccccc2)[C@@H](c2ccccc2)N1c1ccccc1	.	-20	34	18	.	1	.
CCOC(=O)c1sc(NC(=O)c2cccc(S(=O)(=O)N(CC)CC)c2)cc1C	-3	3	-20	10	-6	-3	.

Screening results (PubChem BioAssay)
